Only some compounds are listed: those with a hit (about 10% of all), similar ones and a draw of the others.
HP1b binding inh = blocks HP1-beta chromodomain binding to methylated histone tails | AlphaScreen HP1-beta / biotin-H3K9me3 peptide binding | Potency, µM (top dose mostly 114 µM), for inactives: at the top dose activity change, negative = inhibition, actives largely listed as inhibitors | 390,000 tested, 0.56% active | AID 540317; note: nearly all actives have a fitted effect of over 70% in size
Target sequence (P83916 whole entry, looked up): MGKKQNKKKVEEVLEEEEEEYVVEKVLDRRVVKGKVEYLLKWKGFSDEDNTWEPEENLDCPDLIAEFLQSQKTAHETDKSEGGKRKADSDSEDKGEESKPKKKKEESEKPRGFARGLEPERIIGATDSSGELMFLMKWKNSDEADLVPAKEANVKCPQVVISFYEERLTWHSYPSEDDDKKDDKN
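AlphaScreen: HP1-beta (50 nM) preformed 30 min with biotin-H3(1-18)K9me3 peptide (50 nM) in PBS pH 7.4, 0.01% Tween-20. Compound added for 30 min at RT, then streptavidin donor/nickel chelate acceptor beads (10 ug/mL) for 30 min.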
JMJD2A Tudor inh = blocks the human JMJD2A Tudor domain | O75164 | AlphaScreen JMJD2A-Tudor / H3K4me3 peptide binding | Potency, µM (highest dose often 114 µM), for the others: at the top dose activity change, negative = inhibition, most hits filed as inhibitors | 390,000 tested, 4.4% active | AID 504339; note: % is set by controls: 0 for no effect and ±100 for the full control effect; nearly all actives have a fitted effect of over 50% in size
G9a block = G9a (human) methyltransferase inhibition. Q96KQ7. G9a H3K9 monomethylation, AlphaScreen, 2 h. 350,000 tested, 8.8% active. Potency, µM (titrated, usually from 102 µM), for the others: at the top dose activity, negative = inhibition, actives largely listed as inhibitors. AID 504332; note: % is set by controls: 0 for no effect and ±100 for the full control effect; nearly all actives have a fitted effect of over 75% in size
Target sequence (Q96KQ7 913-1193 limits assumed): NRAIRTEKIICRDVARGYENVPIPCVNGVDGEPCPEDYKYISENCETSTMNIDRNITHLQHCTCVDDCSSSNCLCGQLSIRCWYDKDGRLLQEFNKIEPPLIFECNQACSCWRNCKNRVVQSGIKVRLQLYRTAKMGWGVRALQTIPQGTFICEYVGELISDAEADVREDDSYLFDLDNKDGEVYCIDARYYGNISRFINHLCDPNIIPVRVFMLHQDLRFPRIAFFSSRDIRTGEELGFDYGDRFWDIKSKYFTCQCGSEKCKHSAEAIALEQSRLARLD
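Enzyme 20 nM + cpd, 15 min RT; add b-H3K9 pep 500 nM / SAM 20 uM; 2 h RT; anti-H3K9me1 Ab 0.5 ug/mL + SA donor / anti-rabbit acceptor beads 20 ug/mL each, 10 min; AlphaScreen read.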
GLS inhibitor = glutaminase GLS (human) inhibition | 410,000 tested, 0.21% active | AID 624170 | Potency, µM (series often up to 45.5 µM), for the others: top-dose activity change, negative = inhibition, most hits filed as inhibitors | GLS enzymatic activity, qHTS titration; note: % is set by controls: 0 for no effect and ±100 for the full control effect
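Assay buffer: 45 mM KH2PO4 pH 8.2, 0.02% Tween-20. hKGA acts on L-glutamine (1 mM solution added); product glutamate is reported by an oxidase/peroxidase Amplex Red coupling, with fluorescence taken at baseline and 30 min.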
BAZ2B block = BAZ2B (human) inhibition | Potency, µM (highest dose often 114 µM), inactives show at the highest dose activity change, negative = inhibition, usual class: inhibitors | Q9UIF8 | 360,000 tested, 4.4% active | AlphaScreen BAZ2B-H3K14Ac peptide displacement; note: % is set by controls: 0 for no effect and ±100 for the full control effect; nearly all actives have a fitted effect of over 60% in size
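Protein-peptide AlphaScreen: BAZ2B 50 nM, b-H3K14Ac 50 nM, 1x PBS pH 7.4 + 0.01% Tween-20. Preincubation 30 min RT; cpd 30 min RT (top 110 uM); beads 20 min RT, light-protected.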
The depositor's hits bear a star; ? = inconclusive; . = not tested or not shown; [ ] = dose if it differs, or a comment. Calls come from the whole dose curve; as a rule, active = well fitted curve in the direction sought with a large enough effect; inconclusive = small, poorly fitted or top-dose-only effect, or another doubt; inactive = no such curve, though single readings can be large; an effect the other way counts as inactive or inconclusive. Potency is the fitted concentration of half-maximal effect.

SMILES | HP1b binding inh | JMJD2A Tudor inh | G9a block | GLS inhibitor | BAZ2B block
CCC(=O)Nc1cc(C)c(NC(=O)c2ccco2)cn1 | 34.4% | 0.6% | 0.0%[59 µM] | 17.4% | -23.7%
O=C(O)C/C=C(\NC(=O)OCc1ccccc1)C(=O)OCc1ccccc1 | 71.7% | 17.9% | 50.1µM* | 0.4% | .
O=C1N=c2ccccc2=C1c1sc(=S)n(NC(=O)c2ccccc2)c1O | 11.6% | -17.2% | 39.8µM* | -2.3% | ?
O=C(CN1C(=O)/C(=C/c2ccccc2)SC1=S)NNC(=O)c1ccccc1O | 34.9% | -16.6% | -4.4% | 8.1% | 79.4µM*
CCOc1[nH]n(-c2ccccc2)c(=O)c1C=Nc1ccc(C(=O)OC)cc1 | 40.9% | -19.7% | ? | -5.1% | -30.3%
O=C(NCCc1ccccc1)c1nc2c(nnn2Cc2ccccc2Cl)c(=O)[nH]1 | 22.8% | -19.2% | -2.4%[59 µM] | 32.7% | 12.2%
COc1ccc(CC(=O)NCc2ccc(F)cc2)cc1S(=O)(=O)N1CCOCC1 | 28.6% | -5.0% | -12.8%[59 µM] | -1.2% | 10.6%
c1cnc2c(OCc3cn4cccnc4n3)cccc2c1 | 4.6% | ? | 3.16µM* | 3.8% | ?
COc1cccc(Nc2nnc(SCc3cc([N+](=O)[O-])cc4c3OCOC4)s2)c1 | 5.0% | ? | ? | 2.3% | -34.7%
Cc1[nH][nH]c(=O)c1C(c1ccc(-c2ccc(Cl)c(C(=O)O)c2)o1)c1c(C)[nH][nH]c1=O | 27.5% | 50.1µM* | 3.16µM* | 2.4% | 39.8µM*
Cc1ccc(/C=N/NC(=O)CN2C(=O)CSc3ccccc32)o1 | 25.0% | -5.2% | 44.7µM* | -13.2% | -1.6%
O=C(CCN1C(=O)C2C3C=CC(C3)C2C1=O)NCCc1ccccc1Cl (centres undefined) | 12.4% | 1.7% | -3.0%[12.7 µM] | 4.5% | 4.3%
Cc1cc2nc3n(c2cc1C)CCCN3 | 21.2% | -18.3% | 10.2% | 10.8% | -2.2%
CCOC(CNc1ncnc2sc(-c3ccccc3)cc12)OCC | 63.6% | 17.4% | 31.0% | -2.4% | 8.0%
COc1ccc(S(=O)(=O)N2CCC(N3CCN(Cc4ccccc4)C(=O)C3=O)CC2)cc1 | 19.6% | 79.4µM* | -2.7%[59 µM] | 1.6% | -0.3%
CCOc1ccc(/C=N/N2C(C)CCCC2C)cc1OC (centres undefined) | 14.4% | -16.7% | -7.6% | 21.8% | -20.1%
CC(C)c1cc(-c2nc(-c3cccc(Cl)c3)no2)n[nH]1 | 40.2% | -1.0% | -3.8%[59 µM] | -1.3% | -3.4%
CCOc1ccc2oc(C(=O)OCC(=O)NCc3ccc(OC)cc3)c(C)c2c1 | 29.7% | -11.7% | ? | 0.7% | -22.1%
N#CCc1ccc(NC(=O)c2ccc(S(=O)(=O)N3CCCC3)cc2)cc1 | 2.7% | -0.7% | 20.1% | -20.9% | 10.4%
CN(C)CCn1c2c(c(SCC(=O)Nc3nccs3)nc1=O)CCCC2 | 22.8% | -5.5% | -29.6% | -1.7% | 6.2%
O=S(=O)(/N=C(/Nc1ccccc1F)c1ccccc1)c1ccccc1 | 13.5% | -11.9% | 2.0% | 5.1% | 1.5%
CCOC(=O)c1c[nH]n(-c2ccc(C)cc2)c1=O | 40.0% | -15.2% | 50.1µM* | -15.0% | -46.4%
O=C(CN1C(=O)COc2ccccc21)Nc1ccc2c(c1)OCCO2 | 15.7% | -12.0% | 12.8% | 1.5% | 13.1%
COc1ccc(C2C(C(C)=O)=C(O)C(=O)N2Cc2ccccc2)c(OC)c1 (centres undefined) | 16.0% | 1.7% | 50.1µM* | 6.6% | -3.5%
O=C(NCC(c1cccnc1)N1CCOCC1)c1cccs1 (centres undefined) | 37.6% | 9.4%[57.1 µM] | 44.7µM* | -3.2% | -10.0%
SMILES | HP1b binding inh | JMJD2A Tudor inh | G9a block | GLS inhibitor | BAZ2B block
CCn1cc(C(=O)O)c(=O)c2cc(OC)ccc21 | -6.9% | 8.91µM* | ? | -19.7% | ?
CCOC(=O)c1c(CCl)nc2ccccc2c1C | 32.2% | 89.1µM* | ? | -0.2% | ?
Cc1c(NC(=O)C(C)Oc2ccccc2F)c(=O)n(-c2ccccc2)n1C (centres undefined) | 8.4% | 2.1% | 0.0% | -0.8% | 0.2%
O=C(CI)Nc1cccc2cccnc12 | -20.1% | 20µM* | . | . | .
Cc1ccc(OCC(O)CN2CC3(C)CC2CC(C)(C)C3)cc1 (centres undefined) | ? | 1.12µM* | 20µM* | 15.0% | ?
O=C(CCc1nc2sc3c(c2c(=O)[nH]1)CCCC3)NCCc1ccccc1 | 3.9% | -20.0% | ? | 3.8% | ?
CCOc1ccc2c(c1)C(C)=CC(C)(C)N2S(=O)(=O)c1ccc(F)cc1 | 51.7% | 10.0% | -11.1% | -1.6% | -2.3%
O=C(COC(=O)c1cc(Br)ccc1O)NNC(=O)c1ccc([N+](=O)[O-])cc1 | 41.8% | -5.2% | 44.7µM* | 10.1% | -0.4%
O=c1c2ccccc2nnn1Cc1cccc2ccccc12 | 106.3% | 48.5% | 133.5% | 0.4% | 21.2%
O=C(O)c1ccccc1S(=O)(=O)Cc1ccccc1 | 12.5% | -19.9% | -14.1%[12.7 µM] | 0.3% | 8.9%
CNCCN(C)c1nc(-c2cccs2)nc2ccccc12 | 28.3% | -12.2% | . | . | .
Cc1cn(-c2cc(NC(=O)c3ccc(C)c(NC(=O)c4cccc(-c5cn[nH]c(=O)c5)c4)c3)cc(C(F)(F)F)c2)cn1 | 21.3% | ? | 14.1µM* | -1.3% | -37.7%
O=C1NC2(NN1c1ccccc1)C1CC3CC(C1)CC2C3 (centres undefined) | 22.7% | 2.4% | ? | 3.0% | 13.2%
Cc1ccc(S(=O)(=O)N(CC(=O)Nc2ccc(C)c(Cl)c2)C(=O)N2CCN(C)CC2)cc1 | 18.0% | -4.8% | 3.4%[2.33 µM] | -8.6% | 7.5%
CCn1c(=O)c(C(=O)CN(C)Cc2cccc(OC)c2OC)c(N)n(Cc2ccccc2)c1=O | ? | ? | 25.1µM* | -0.2% | -5.6%
C=C(C)CN(CC)C(=O)CC1C(=O)NCCN1CC(C)(C)C (centres undefined) | 20.4%[57 µM] | -2.0% | ? | 0.9% | -2.3%
Cc1ccc(CSc2oc(-c3ccco3)nc2S(=O)(=O)c2ccc(C)cc2)cc1 | 10.7% | -20.1% | -33.5%[59 µM] | -4.1% | -13.9%
O=C(N=C1c2ccccc2CN1c1ccccc1)c1cccc([N+](=O)[O-])c1 | -22.0% | ? | 50.1µM* | -4.9% | -33.3%
COc1ccc(OCCN2CCC(C(=O)NC(C)c3cccc4ccccc34)CC2)cc1 (centres undefined) | . | . | . | 6.9% | .
COc1ccccc1/C=C/c1nc(S(=O)(=O)c2ccccc2)c(N(C)C)o1 | 69.3% | ? | 35.5µM* | -9.4% | 70.8µM*
COc1cccc(NC(=O)CCc2nnc3n(CC(C)C)c(=O)c4ccccc4n23)c1 | 19.2% | -13.1% | ? | -2.8% | 1.6%
CCOC(=O)C1CN(c2cc3c(cc2F)c(=O)c(C(=O)O)cn3CC)OC1C(=O)OCC (centres undefined) | 12.7% | 56.2µM* | 39.8µM* | 5.5% | ?
O=C(c1ccc(Cl)cc1)[C@@H]1[C@@H]2C(=O)N(c3cccc4ccccc34)C(=O)[C@@H]2C2c3ccccc3C=NN21 (some centres undefined) | 0.4% | ? | 20µM* | 9.3% | -5.8%
Cc1ccc(-c2nnc3ccccc3c2C(=O)Nc2ccc(C)c(F)c2)cc1 | 23.0% | -17.9% | 4.1%[59 µM] | 8.1% | -2.2%
CC(=O)Nc1ccc(SCC(=O)c2cc(C)n(-c3ccccc3)c2C)cc1 | 3.8% | -22.6% | ? | -0.9% | 44.7µM*
C/C=C/COC(=O)c1[nH]c2c(c1C)C(=O)CC(c1ccc(N(C)C)cc1)C2 (centres undefined) | -12.3% | 89.1µM* | 35.5µM* | -2.6% | ?
